This is an account of results in PubChem BioAssay (NCI).

Compounds without any hit were thinned out: in the full panel of roughly 83,000, 20% have a hit.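 Assay: single dose, 48 h. Readout: percent growth (0 = no net growth; negative = cell death). Active: <10.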 A number with no mark means an inactive call. Active and inactive are the calls of the source.

This assay relates to MDA-MB-468 breast. The assay can be described thus: NCI-60 one-dose screen, 48 h (100 = growth as untreated, 0 = no growth, -100 = all killed). The following applies: 10 µM unless noted.
Regarding `OCC1C2C=CC(C2)C1CO` (stereo not given), the growth is 98.4%.
The result for `C#CCn1cnc2cnc(Nc3cccc(NC(=O)CCl)c3)nc21` reads -17.3% [6.25 µM] (active); that for `O=C1C(Cl)=C(Nc2ccccc2)C(=O)C(Cl)=C1Nc1ccccc1`, 102%.
The result for `O=[N+]([O-])c1ccc(NS(=O)(=O)c2cc(Cl)ccc2Cl)c2ccccc12` reads 23.6%; that for `CC(=O)N1C/C(=C/c2ccc(Cl)cc2)C(=O)/C(=C/c2ccc(Cl)cc2)C1`, -80% (active).
Take `O=C1CCC(=O)N1Cc1ccccc1`: the growth was 88.2%.
The result for `COc1ccc(-c2nc(NN)c3c(C)nn(-c4ccc(F)cc4)c3n2)cc1` reads 25.8%; that for `Cc1ccc(Nc2ncnc3c2c(C)nn3-c2ccc([N+](=O)[O-])cc2)cc1`, 84.2%; that for `CCCCCCC(C)N(CC(C)(C)O)C(=O)c1ccc([N+](=O)[O-])cc1` (stereo not given), 96.1%.
Regarding `NC1=C(Cl)C(=O)c2ccc(S(N)(=O)=O)cc2C1=O`, the growth is -92.4% (active).
The value for `O=C(N=Nc1c(O)[nH]c2ccccc12)Nc1ccc(Br)cc1` was 70.5%; that for `O=C1OCC2=C1C(c1ccccc1)c1cc3c(cc1N2CCO)CCC3` (stereo not given) was 15%.
As to `CCCN1CCN(c2ccc3nc(-c4ccc5nc(-c6ccc(OCC)cc6)[nH]c5c4)[nH]c3c2)CC1`, the growth was -67.6% (active).
The value for `O=C(O)CCCc1cnc2c3sccc3nc(SCc3c(Cl)cccc3Cl)n12` was 60.9%; that for `Nc1nonc1-c1nc2ccccc2n1CC(=O)Nc1ccc2c(c1)COC2=O` was 26.2%; that for `CCOC(=O)c1nn(C2CCCCO2)c2ccc(NC(=O)CN3CCCC3)cc12` (stereo not given) was 111%.
On to `Fc1ccc(Nc2ccnc(N3CCN(c4ccnc5cc(Cl)ccc45)CC3)n2)cc1`, for which the growth is 15.9%.
The result for `COc1cc(/C=C2\Oc3cc(OCCCN4CCCC4)ccc3C2=O)cc(OC)c1` reads 42.3%; that for `CCCC(C)c1cc(Cc2cc(Cl)cc(Cl)c2O)c(O)c(Cc2cc(Cl)cc(Cl)c2O)c1` (stereo not given), -1.2% (active).
Consider `COc1ccc(NC(=O)c2sc3nc(C)c(C(=O)c4ccccc4)cc3c2N)cc1`, for which the growth is 83.9%.
The value for `O=C(CCCCCCc1nc2ccc(Br)cc2[nH]1)NO` was -1.04% (active).
The result for `CC(c1ccccc1)N1C(=O)C(C2SC(=S)N(C(C)c3ccccc3)C2=O)SC1=S` (stereo not given) reads 44.2%; that for `Cc1cc(NCCCN(C)C)c2ccc3c(ccc4c(NCCCN(C)C)cc(C)nc43)c2n1`, -88.9% (active).
On to `CCCCc1ccc(Nc2ccc(Nc3ccc(CCCC)cc3S(=O)(=O)O)c3c2C(=O)c2ccccc2C3=O)c(S(=O)(=O)O)c1`, for which the growth was 112%.
The value for `O=C1Nc2ccccc2C1=NC1CCCCC1` was 102%; that for `O=C(Cc1ccc(/C=C/C(=O)c2nccs2)cc1)Nc1ccccc1` was 91.7%; that for `Cc1ncn(-c2ccc(/C=N/Nc3ccnc4cc(Cl)ccc34)cc2)c1C` was -21.4% (active).
Turning to `O=C(CNc1nc(-c2cccc([N+](=O)[O-])c2)cs1)Nc1cccc(Cl)c1`, the growth was 98%.
The result for `N#Cc1c(-c2cccc(Cl)c2)cc(-c2cccc(Cl)c2)[nH]c1=O` reads 73.2%; that for `CCN(CC)c1ccc(C(O)C2=CC(=O)c3ccccc3C2=O)cc1` (stereo not given), -53% (active); that for `C=C(C)[C@@H]1CC[C@]2(C(=O)OC)CC[C@]3(C)[C@H](CC[C@@H]4[C@@]5(C)CC/C(=N\OCCC(=NCCC#N)NOCCC#N)C(C)(C)[C@@H]5CC[C@]43C)[C@@H]12`, 4.41% [100 µM] (active).
`Cn1cc(-c2csc(-c3cn(C)c4ccccc34)n2)c2cnccc21`: the growth is -27.1% (active).
The result for `Cn1cc(-c2nc(-c3c[nH]c4ccccc34)cs2)c2cccnc21` reads -12.5% (active).
The value for `Cc1n(Cc2ccc3ccccc3n2)cc[n+]1Cc1ccc2ccccc2c1` was -23.5% (active); that for `CCc1onc(-c2ccc(OC)cc2)c1-c1ccccc1OCCN(CC)CC` was 80%; that for `CCCCCCCCCCCCCCCCCC1=NCCN1CCOC1=C(Cl)C(=O)c2ccccc2C1=O` was -50.1% (active).
As for `O=C(Nc1ccccc1O)c1ccc(CNC(=O)c2sccc2Nc2ccnc(C(F)(F)F)c2)cc1`, the growth is 14.8%.
Consider `Cc1nc2ccccc2n1CC1NC(=O)NC1=O` (stereo not given), for which the growth was 97.6%.
The result for `COc1ccc([C@@H]2[C@@H](Cl)C(=O)N2c2cc(OC)c(OC)c(OC)c2)cc1C` reads 18.9%; that for `CSc1ccc(-c2ccccc(=O)c2O)cc1`, 11.5%.
